# Source: PubChem BioAssay
# E-sel TNF inh = TNF alpha driven E-selectin expression inhibition; actives 0.71% (n = 120,000); HUVEC TNFa-induced E-selectin immunofluorescence, high content; inhibition, % at 2 µM;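 active = inhibition above the batch mean plus 3 SD, and confirmed as a hit on visual image review, cut at about 43% in these data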;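 also: 0% = TNF-stimulated DMSO wells and 100% = unstimulated control wells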
# HUVEC tox TNFa = HUVEC cytotoxicity counter-screen, TNF alpha stimulated | HUVEC TNFalpha-stimulated, Hoechst cell count, imaging | cell count reduction, % at 2 µM | actives 0.17% (n = 93,000);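 active = cell count reduction exceeding the screen mean by over 5 SD, scaled to untreated wells per plate, cut at about 78% in these data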;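 also: cells counted after 24 h of TNF alpha exposure following the 1 h pretreatment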
# F-actin modifier = modifiers of cytoskeleton assembly | HUVEC TNFa F-actin phalloidin imaging, high content | inhibition, % at 2 µM | actives 0.18% (n = 91,000);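 active = inhibition above the batch mean plus 3 SD and confirmed as a hit by visual image inspection, cut at about 30% in these data, passing the limit was not always enough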
# VCAM1 TNFa inh = reduces TNF alpha induced VCAM1 expression in HUVEC; inhibition, % at 2 µM; AID 802; actives 0.48% (n = 95,000); HUVEC TNFa-induced VCAM-1 immunofluorescence, high-content imaging;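 active = inhibition above the batch mean plus 3 SD, with images confirmed as a hit by eye, cut at about 37% in these data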;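 also: 0% = TNF-stimulated DMSO wells and 100% = unstimulated control wells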
# Numbers without * were called inactive; · = no result shown. An excerpt weighted towards active compounds, which were near 1.2% of everything screened.
SMILES,E-sel TNF inh,HUVEC tox TNFa,F-actin modifier,VCAM1 TNFa inh
O=C(Cn1ncc2c(=O)oc3ccccc3c21)N1CCc2ccccc2C1,90*,·,·,·
COC(=O)c1ccc(Cl)c(NC(=O)CN(c2ccc(OC)c(OC)c2)S(C)(=O)=O)c1,0,·,·,·
CCOC(=O)c1c(NC(C)=O)sc2c(O)cccc12,56*,·,·,·
Brc1ccc(C2=CC(c3cccs3)n3ncnc3N2)cc1 (stereo unspecified),100*,15,-1,4
Cc1cc(-c2c(C)[nH]n(-c3ccccc3)c2=O)n(-c2ccccc2)n1,100*,25,14,19
COc1cccc(C(=O)COc2cccc(NC(=O)c3cccc([N+](=O)[O-])c3)c2)c1,19,66,4,49*
CCc1ccc2oc(-c3cc(N)ccc3O)nc2c1,36,0,-6,39*
CCOC(=O)C1CCN(C(=O)CCN2C(=O)C3C4C=CC(C4)C3C2=O)CC1 (stereo unspecified),13,-1,6,16
Nc1nc2c3ccccc3nc(Cc3ccccc3)n2n1,-20,-17,7,93*
O=[N+]([O-])c1ccc(-n2nncc2-c2ccc(Cl)cc2)cc1,1,-17,-6,15
Cc1nc(NC(C)C)c2oc3ccccc3c2n1,·,91*,-161,78*
CCOC(=O)c1ccccc1NC(=O)c1ccc(N(C)S(C)(=O)=O)cc1,70*,-5,-5,-1
Cc1ccc(S(=O)(=O)Cc2ccc(C(=O)OCc3ccccc3)cc2)cc1,4,0,9,9
Cc1ccc(NC(=O)C2CCCN(S(=O)(=O)c3c(C)noc3C)C2)nc1 (stereo unspecified),65*,-3,33,-16
COc1ccc(N2CCN(C(=O)c3ccc(NS(=O)(=O)c4ccccc4)cc3)CC2)cc1,-36,5,4,-4
COc1cc(CNCc2ccco2)ccc1OCc1ccccc1,57*,-6,46*,-5
Cn1c(NC(=O)C2c3ccccc3Oc3ccccc32)cc(=O)n(C)c1=O,17,65,-34,94*
CCOC(=O)c1c(C)c(C(=O)NC(C)COC)c(C)n1C (stereo unspecified),-24,·,·,·
COc1cccc(=O)c2c(C)oc(C)c12,7,0,-3,11
Cc1cc(NC(=O)CSc2nc(-c3cccs3)cc(C(F)(F)F)n2)no1,-13,21,-10,53*
N=c1sccn1CC(=O)NCCc1ccc(Cl)cc1,81*,0,0,-11
Cc1nnc2n(C3CCCCC3)c(=O)c3c4c(sc3n12)COC(C)(C)C4,·,94*,5,65
CC(=O)Nc1ccc(S(=O)(=O)N(C2=NCC(C)S2)c2ccccc2)cc1 (stereo unspecified),-6,-20,25,6
CCOC(=O)C1C(=O)NC(N2CCCCC2)=NC1c1ccco1 (stereo unspecified),1,12,-16,97*
Cn1c(N)c(C(=O)COC(=O)CN2C(=O)c3ccccc3C2=O)c(=O)n(C)c1=O,68*,·,·,·
SMILES,E-sel TNF inh,HUVEC tox TNFa,F-actin modifier,VCAM1 TNFa inh
CO/N=C/C(=N\Nc1ccc(OC)cc1)C(=O)c1ccc(F)cc1,-11,·,·,·
COc1cc(NC(=O)CN2CCC(C)CC2)c(C)cc1[N+](=O)[O-],83*,·,·,·
CCOc1ccc(C=O)cc1CN1CCCCC1,17,84*,-54,95*
CCCCOc1ccc(/C=C/C(=O)OCC(=O)NC(=O)NCC(C)C)cc1OCC,84*,·,·,·
CCc1ccccc1NC(=O)Cc1ccc(-n2cccc2)cc1,27,·,·,·
COc1ccc(N/N=C(\C#N)C(=N)N2CCOCC2)cc1,-26,·,·,·
CCN(CC)CCCN1C(=O)C(=O)/C(=C(/O)c2ccc(C)cc2)C1c1ccccn1 (stereo unspecified),-2,1,1,4
C/C(=N\N1CCN(C2c3ccccc3-c3ccccc32)CC1)c1ccco1,0,·,·,·
O=C(COC(=O)c1ccccc1C(=O)c1ccc(Cl)c([N+](=O)[O-])c1)NC1CCCCCC1,9,28,20,87*
O=C(O)C(CC(=O)N1CCOCC1)NCc1ccccc1 (stereo unspecified),6,·,·,·
CN1C2C=C3C(C#N)=C(N)C(C#N)(C#N)[C@@H](c4cccs4)C3C1CC2 (stereo partly specified),-7,-5,-7,19
CSc1nc2sc3c(c2c(=O)[nH]1)CCC(C)C3 (stereo unspecified),-1,-8,-8,7
O=C(O)c1cccc(NCc2ccncc2)c1,-8,-4,6,3
C/C(=N\NC(=O)CC1N=C(Cc2ccccc2)NNC1=O)c1ccc(C)cc1 (stereo unspecified),100*,52,-17,15
CCCc1cc(C(=O)Nc2sc(C)c(CC)c2C#N)no1,-17,·,·,·
Fc1ccc(C2CC(c3ccccc3)n3ncnc3N2)cc1 (stereo unspecified),-15,-10,2,16
OCCCc1nc2n(n1)C(c1cccs1)C=C(c1ccc(Br)cc1)N2 (stereo unspecified),-5,-8,-4,-16
O=C(c1noc2c1CCCC2)N1CCC(CO)(Cc2ccccc2Cl)CC1,29,·,·,·
CC(C)(C)NC(=O)CSc1nsc(SCC(=O)NC(C)(C)C)c1C#N,·,55,6,72*
CCOC(=O)CSc1nc2cc(OC)ccc2cc1C#N,100*,-29,5,-9
Cc1c(Cl)cccc1-n1ccnc1SCC(=O)O,·,78*,-31,94*
COc1ccc(Nc2ccc3nnc(-c4ccc(Br)cc4)n3n2)cc1,10,19,1,4
COc1cc(CN2CCN(c3cc(C)ccc3C)CC2)cc([N+](=O)[O-])c1O,0,-2,-10,6
CSc1cccc(NC(=O)C2CCCN(S(=O)(=O)c3ccc(F)cc3)C2)c1 (stereo unspecified),59*,12,4,13
Cc1cc(C)c(/C=N/NC(N)=O)c(C)c1/C=N/NC(N)=O,-29,44,-104,69*
SMILES,E-sel TNF inh,HUVEC tox TNFa,F-actin modifier,VCAM1 TNFa inh
Cc1ccc(C)c(N(CC(=O)NC2CCCC2)C(=O)c2cc3cc4cc(C)ccc4nc3s2)c1,·,84*,1,48
CN(C)c1ccc(C(=O)c2ccc(N(C)C)c3ccccc23)cc1,15,84*,2,99*
COc1cccc(NC(=O)CSc2nccn2-c2cccc(OC)c2)c1,·,-34,-18,-2
Cc1ccnc(N2C(=O)C3C4CC(C(Br)C4Br)C3C2=O)c1 (stereo unspecified),54*,1,16,-2
COc1cccc(C(=O)NCC(c2cccnc2)N2CCN(c3ccccc3OC)CC2)c1 (stereo unspecified),·,-21,7,7
CCOC(=O)c1sc(NC(=O)CSc2nc3c(cc2C#N)CCCCCC3)c(C#N)c1C,-25,-17,4,-13
COc1cc(S(=O)(=O)N(Cc2ccccc2)Cc2ccccn2)ccc1-n1cnnn1,20,-3,-6,-1
CCNc1nc(Oc2ccc(C(=O)OC)cc2)nc(N(C)C)n1,3,79*,-38,8
COc1cc(-n2cnnn2)ccc1S(=O)(=O)N1CCOCC1,·,-22,6,-24
Cc1ccc(C)n1-c1cccc(NC(=O)c2ccccc2)c1,93*,·,·,·
O=C(N/N=C/C(Br)=C/c1ccccc1)c1n[nH]c2c1CCC2,·,71,13,91*
Cc1ccc(-c2nn(-c3ccccc3)cc2C=C2C(=O)CC(C)(C)CC2=O)cc1,-30,-4,1,8
